High-throughput results from PubChem BioAssay.
This is a sample that favours compounds with a hit; in the whole collection about 15% have one here.
Pf growth 96h: inhibits malaria parasite growth, 96 h; P. falciparum luciferase reporter growth, 96 h; 320,000 compounds, 6.9% hits; AID 504834; Potency, µM (doses to about 28.7 µM), without a hit: at the top dose activity change, negative = inhibition, actives largely listed as inhibitors; also: potency is read from the fitted curve at half-maximal effect; % is scaled to controls: 0 for no effect and ±100 for the full control effect
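Two parasite generations (96 h, 37 C, 5% CO2) of compound exposure in infected erythrocytes (0.05% parasitemia, 2% hematocrit). Luciferase-reporter P. falciparum; decreased luminescence indicates inhibited growth, aimed at apicoplast-acting delayed death.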
Pf growth 48h: inhibits P. falciparum growth in the first generation, 48 h; Potency, µM (highest dose often 28.7 µM), for inactives: at the highest dose activity change, negative = inhibition, hits mostly inhibitors; 310,000 compounds, 5.9% hits; P. falciparum luciferase growth in erythrocytes, 48 h; AID 504832; also: potency is read from the fitted curve at half-maximal effect; % is scaled to controls: 0 for no effect and ±100 for the full control effect
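Erythrocytes infected with P. falciparum carrying an integrated firefly luciferase reporter (2% hematocrit, 0.1% parasitemia final) were exposed to compounds in RPMI 1640 with 0.5% Albumax at 37 C, 5% CO2. Growth inhibition was scored as reduced luminescence.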
Sm TGR block: S. mansoni TGR enzyme inhibition | purified TGR, DTNB reduction, TNB absorbance 405 nm | Potency, µM (titrated, usually from 114 µM), inactives show at the highest dose activity change, negative = inhibition, actives largely listed as inhibitors | 360,000 compounds, 3% hits | AID 485364; also: potency is read from the fitted curve at half-maximal effect; % is scaled to controls: 0 for no effect and ±100 for the full control effect; nearly all actives have a fitted effect of over 60% in size
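First, TGR (20 nM dispensed) and NADPH were mixed with compound. Second, a 15 min room-temperature incubation followed. Third, further NADPH and then DTNB were added to start the reaction. Finally, TNB absorbance was monitored kinetically.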
HCMV inh: inhibitors of human cytomegalovirus; activity change, negative = inhibition, % at 57.5 µM; 410,000 compounds, 4.5% hits; HFF cells, HCMV-luciferase reporter, 72 h; active compounds read low; in the data active = activity change below about -60%; inconclusive = no clear call, values can overlap the other calls; inactive = above about -39%; also: % is scaled to controls: 0 for no effect and ±100 for the full control effect
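Two compound doses tested in HFFs infected with HCMV-luciferase, MOI 1 PFU/cell, 72 h at 37C. Lysate luminescence read with OneGlo; data normalized against buffer-only and 10uM Salinomycin inhibitor controls.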
SARS PLpro yeast: SARS-CoV PLP inhibition in yeast; Potency, µM (titrated, usually from 32.9 µM), inactives show top-dose activity, positive = growth rescue, hits mostly activators; S. cerevisiae expressing SARS-CoV PLpro, growth rescue; 330,000 compounds, 0.19% hits; AID 485353; calls by dose curve; also: potency is read from the fitted curve at half-maximal effect; 0% is about no effect; nearly all actives have a fitted effect of over 55% in size
HCV inh: inhibitors of hepatitis C virus infection; Huh7.5.1 HCVcc-Cre infection, luciferase reporter, 44 h; Potency, µM (doses to about 41.8 µM), for inactives: at the highest dose activity change, negative = inhibition, actives largely listed as inhibitors; 340,000 compounds, 3.4% hits; AID 651820; also: potency is read from the fitted curve at half-maximal effect; % is scaled to controls: 0 for no effect and ±100 for the full control effect
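Seed cells (1,000/well) for 4 h; treat with compound and infect with HCVcc-Cre, moi about 0.5. Incubate 44 h, then detect luciferase activity.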
Active calls of the source: *; i = inactive; u = inconclusive; x = not tested or not shown. Unless noted, calls follow the shape of the dose curve; as a rule, active = well fitted curve in the direction sought with a large enough effect; inconclusive = small, poorly fitted or top-dose-only effect, or another doubt; inactive = no such curve, though single readings can be large; an effect the other way counts as inactive or inconclusive.

SMILES	Pf growth 96h	Pf growth 48h	Sm TGR block	HCMV inh	SARS PLpro yeast	HCV inh
COc1cccc(C2=CC(c3ccc(C)cc3)n3ncnc3N2)c1 (centres undefined)	46%	u	18µM*	x	-2%	x
CCOc1ccc(-c2n[nH]c(C)c2Oc2ccccc2OC)c(O)c1	x	4.1µM*	-13%	25	9%	u
Cc1cc(C)c(C(=O)N2CCC(N3CCC(C(=O)NC(C)C)CC3)CC2)o1	12µM*	u	1%	33	1%	23%
O=C(CCS(=O)(=O)c1cccc2nonc12)N1CCCc2ccccc21	u	-2%	35µM*	37	4%	1%
CN1CCO/C1=C(\C(Cl)=C(Cl)Cl)[N+](=O)[O-]	4%	-22%	32µM*	16	0%	7%
Cc1ccc(C)c(N2CCN(S(=O)(=O)c3ccc4c(c3)CCC(=O)N4)CC2)c1	0%	41%	-6%	x	-5%	x
CCOC(=O)N1CCN(CC(O)COCCC23CC4CC(CC(C4)C2)C3)CC1 (centres undefined)	-99%	x	2%	-62*	-11%	-3%
CCN(C(=O)CSc1nc2ccc([N+](=O)[O-])cc2s1)C1CCS(=O)(=O)C1 (centres undefined)	12µM*	u	-29%	-9	1%	-7%
O=C(O)CCc1nc2ccccc2n(CCc2ccccc2)c1=O	6%	14%	40µM*	u	3%	12%
C=C1C(O)[C@@H]2O[C@]3(CC[C@H](/C=C/C(C)[C@@H]4CC(C)=CC5(O[C@H](C[C@@](C)(O)CO)CCC5O)O4)O3)CC[C@H]2O[C@@H]1C(O)CC(C)[C@H]1OC2(CCCCO2)CCC1C (some centres undefined)	x	x	x	x	-2%	1.4µM*
CSc1ncccc1C(=O)N1CCCC(CCC(=O)NCc2ccc(F)c(F)c2)C1 (centres undefined)	u	u	1%	-14	0%	17%
CCN(CC)CCn1c(SCC(=O)Nc2ccc(F)cc2)nc2c(sc3ccccc32)c1=O	u	9.3µM*	-19%	x	-2%	x
CCCCn1nnnc1C1(C)CCC(=O)N1CCCN1CCOCC1 (centres undefined)	x	x	x	0	x	x
COc1cc(-c2nc(Cn3nnc(C(=O)Nc4cccc(Cl)c4)c3C)c(C)o2)cc(OC)c1OC	x	x	-1%	-5	x	x
CCOC(=O)C(Cc1c[nH]c2ccc([N+](=O)[O-])cc12)(NC(C)=O)C(=O)OCC	x	x	x	-24	x	-8%
CCCCCCNC(=O)CNC(=S)N(Cc1cccs1)C1CCCCC1	u	u	0%	-14	-8%	10µM*
CCOC(=O)[C@H]1[C@H]2COc3cc(OC)ccc3[C@@H]2N2C(=O)c3cc(OC)c(OC)cc3NC(=O)[C@@]12C	u	u	-5%	34	1%	-1%
C=CCNC(=S)Nc1ccc(Cl)c(S(=O)(=O)N2CCOCC2)c1	-1%	8%	u	-14	1%	-1%
CCCC(=O)Nc1nc2c(OC)ccc(OC)c2s1	17%	x	-2%	56	-1%	8.9µM*
CSC1CCCCC1(O)CSc1nc2c(cc1C#N)CCCC2 (centres undefined)	55%	9.3µM*	5%	u	4%	u
Cc1ccccc1NC(=O)CN1C(=O)NC(C)(CCc2ccccc2)C1=O (centres undefined)	-22%	13µM*	2%	u	1%	-4%
CC[n+]1c(/C=C(\C)Nc2ccccc2)sc2ccccc21	-18%	5.2µM*	-12%	16	-15%	9%
CC1CCN(c2c(NCC3CCC(C(=O)N4CCc5ccccc5C4)CC3)c(=O)c2=O)CC1 (centres undefined)	-18%	x	-10%	0	2%	7%
